Results from PubChem BioAssay AID1903 (Southern Research Specialized Biocontainment Screening …, 2009).
The campaign covered roughly 310,000 compounds. About 1,200 (0.39%) were called active. No rule for the calls is given here. These entries were drawn from the full list. Measured potencies and affinities stand elsewhere.

Target: Large T antigen (Simian virus 40) (UniProt P03070)
Test: SV40 large T antigen inhibitors, biochemical (AID 1903)
Conditions: SV40 large T antigen ATPase/helicase inhibition assay; at 20 µM; active compounds read high

Large T antigen (Simian virus 40), sequence (P03070 whole entry, looked up): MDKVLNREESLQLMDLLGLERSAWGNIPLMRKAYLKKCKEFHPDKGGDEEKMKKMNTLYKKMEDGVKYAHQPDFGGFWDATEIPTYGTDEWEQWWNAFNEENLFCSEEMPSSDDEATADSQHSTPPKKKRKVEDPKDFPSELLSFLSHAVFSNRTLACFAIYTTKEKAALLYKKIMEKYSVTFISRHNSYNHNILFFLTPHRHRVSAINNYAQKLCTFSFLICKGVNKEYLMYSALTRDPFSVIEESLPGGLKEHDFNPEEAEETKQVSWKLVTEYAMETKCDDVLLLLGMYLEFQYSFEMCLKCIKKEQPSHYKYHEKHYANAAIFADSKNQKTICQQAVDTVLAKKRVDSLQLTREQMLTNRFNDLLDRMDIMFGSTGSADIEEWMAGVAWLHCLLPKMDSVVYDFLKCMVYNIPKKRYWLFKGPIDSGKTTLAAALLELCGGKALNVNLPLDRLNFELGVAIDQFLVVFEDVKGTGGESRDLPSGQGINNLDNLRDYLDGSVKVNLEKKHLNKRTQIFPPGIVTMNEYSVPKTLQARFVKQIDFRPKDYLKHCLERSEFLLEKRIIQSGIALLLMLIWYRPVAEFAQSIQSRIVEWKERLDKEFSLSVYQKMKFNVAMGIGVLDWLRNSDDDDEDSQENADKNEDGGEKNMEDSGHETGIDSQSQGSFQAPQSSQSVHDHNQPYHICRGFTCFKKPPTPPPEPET

inhibition, inactive:
COc1ccc(Nc2cccc(Cl)c2)c(C(=O)O)c1 33.4%
COc1ccc(Nc2ccccc2C(=O)O)cc1 31.6%
COc1ccc(/C=N/Nc2ccccn2)cc1O 36.9%
COc1ccc(/C=N/Nc2nc(=O)[nH]nc2C)cc1OC 13.7%
COc1cc(/C=N/Nc2nc(C)cc(=O)[nH]2)ccc1O 35.4%
COc1cc(/C=N/Nc2ccc(C(=O)O)cc2)ccc1O 29.4%
COc1ccc(/C=N/Nc2ccccn2)cc1OC 9.61%
COc1ccc(/C=N/Nc2cc(=O)n(C)c(=O)n2C)cc1OC 9.25%
Cn1c(N/N=C\c2cccc(O)c2)cc(=O)n(C)c1=O -5.57%
COc1cc(/C=N/Nc2ccccn2)cc(OC)c1O 29.8%
CC(=O)c1sc(NC(=O)COc2ccccc2)nc1C 3.21%
CC(C)CCNC(=O)C(=O)Nc1cc2c3c(c1)CCC(=O)N3CCC2 -2.67%
COC(=O)c1ccc(CNC(=O)C23CC4CC(CC(C4)C2)C3)cc1 -3.62%
CCCCc1oc2c(c(=O)c1C)C(=O)CC(c1ccccc1)C2 (centres undefined) 4.52%
CCC(=O)N1CCN(c2ccc(NC(=O)c3ccc(C#N)cc3F)cc2Cl)CC1 6.06%
CCc1ccc(NC(=O)C(=O)N/N=C(\C)CC(=O)Nc2ccccn2)cc1 11.4%
CCC(NC(=O)c1ccc(C#CC2(O)CCCCC2)cc1)C(=O)O (centres undefined) 8.73%
COc1cc(/C=N/Nc2nn3cnnc3c3ccccc23)ccc1O 8.69%
COc1ccc(/C=N/Nc2cc(C)nc3c(C)cccc23)cc1 4.3%
COc1ccc(OC)c(/C=N/Nc2nncn2/N=C/c2cc(OC)ccc2OC)c1 12.7%
Oc1ccc(/C=N/NC2=NCCCCC2)cc1 25.1%
COc1cc(/C=N/Nc2ccccc2)ccc1O 27.7%
CCc1nnc(N/N=C/c2ccc(O)c(OC)c2)n1N 38%
COc1ccc(/C=N/NC2=NCCCCC2)cc1 -2.48%
COc1cccc2c(N/N=C/c3ccccc3)cc(C)nc12 4.18%
CCc1ccc(NC(=O)C2CCN(S(=O)(=O)c3ccc4c(c3)N(C(C)=O)CCO4)CC2)cc1 -0.74%
Cc1ccc(S(=O)(=O)NCCCN2CCCC2)cc1 13.3%
c1ccc(CNc2nc3ccccc3n2CCN2CCOCC2)nc1 7.87%
Cc1ccc(NC(=O)c2nc[nH]c2C(=O)N2CCC(C)CC2)cc1 9.16%
